High-throughput results from PubChem.
HCV inh: blocks hepatitis C virus; AID 651820; actives 3.4% (n = 340,000); Potency, µM (top dose mostly 41.8 µM), for inactives: at the highest dose activity change, negative = inhibition, actives largely listed as inhibitors; Huh7.5.1 HCVcc-Cre infection, luciferase reporter, 44 h; active means well fitted inhibition curve with a large enough effect; inconclusive means small, poorly fitted or top-dose-only effect, or another doubt; inactive means no such curve, though single readings can be large or run the other way
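Luciferase read-out (15 sec integration) after a 15 min room-temperature substrate step quantifies HCVcc-Cre infection. Cells, 1,000 per well, had compound added 4 h post-plating, then virus at ~0.5 moi, and were cultured 44 h.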
Lassa entry inh: Lassa virus entry inhibition; Lassa virus pseudotype entry inhibition, cell reporter; Potency, µM (series often up to 37.9 µM), for the others: at the highest dose activity change, negative = inhibition, hits mostly inhibitors; actives 1.2% (n = 300,000); calls by dose curve; tested in HEK293 cells; further: nearly all actives have a fitted effect of over 50% in size
VACV mCherry inh: vaccinia inhibition (mCherry reporter). Vaccinia virus mCherry reporter infection, fluorescence. Potency, µM (series often up to 36.5 µM), for the others: top-dose activity change, negative = inhibition, hits mostly inhibitors. actives 0.63% (n = 310,000); calls by dose curve; tested in A549 cells; further: nearly all actives have a fitted effect of over 35% in size
FMDV inh: foot and mouth disease virus antiviral activity; FMDV antiviral cell-based qHTS; Potency, µM (series often up to 57.9 µM), without a hit: at the highest dose activity change, negative = inhibition, most hits filed as inhibitors; actives 1.2% (n = 410,000); calls by dose curve; tested in HEK293T cells; further: read-out not given here; nearly all actives have a fitted effect of over 45% in size
VACV Venus inh: inhibitors of vaccinia virus (Venus reporter). Vaccinia virus Venus reporter expression, fluorescence. Potency, µM (doses to about 36.5 µM), without a hit: at the top dose activity change, negative = inhibition, most hits filed as inhibitors. actives 0.46% (n = 330,000). AID 720580; calls by dose curve; tested in A549 cells; further: nearly all actives have a fitted effect of over 30% in size
MARV entry inh: blocks Marburg virus binding to or entry into cells | Potency, µM (top dose mostly 37.8 µM), for inactives: at the top dose activity change, negative = inhibition, actives largely listed as inhibitors | Marburg virus pseudotyped entry inhibition, cell reporter | AID 540276 | actives 1.8% (n = 300,000); calls by dose curve; tested in HEK293 cells
* marks the source's active call; other numbers are inactive results; i = inactive; ? = inconclusive; nt = no result given; ! = not active in a repeat; [ ] = remark or other dose. Shown are actives, neighbours in structure and some others; about 5.3% of the full set was active somewhere. On the % scale 0 is the no-effect control and ±100 the full control effect; potency means the concentration at half of the fitted maximal effect.

SMILES | HCV inh | Lassa entry inh | VACV mCherry inh | FMDV inh | VACV Venus inh | MARV entry inh
CN(Cc1ccccc1)S(=O)(=O)c1ccc(NC(=S)NC(=O)C2CCCCC2)cc1 | 10µM* | -11% | ? | -16% | -27% | ?
CCCN(CC(=O)Nc1ccccc1C)C(=O)c1cccc(S(=O)(=O)N2CCc3ccccc3C2)c1 | 22µM* | ? | -3% | -7% | -27% | ?
O=C(COC(=O)c1ccc(Cl)c(S(=O)(=O)NCc2ccccc2)c1)NC1CC1 | 0% | 13% | -10% | 13% | -5% | 6%
COc1ccc(NC(=O)C2(C)CCN2Cc2ccccc2OC(F)F)cc1OC (centres undefined) | nt | nt | 10% | -29% | 0% | nt
Ic1ccc(/C=C2\C=Cc3ccccc32)cc1 | nt | nt | -17% | nt | -8% | nt
O=C(NCCn1cc(SCc2ccc(F)cc2)c2ccccc21)c1ccccc1F | ? | -82% | ? | 28µM* | -9% | ?
CCCOC(=O)CSc1ncnc2sc3c(c12)CCC(C)C3 (centres undefined) | nt | ? | 3% | 54% | 3% | -1%[46.1 µM]
COc1ccc(C(=O)C2CCCN(S(=O)(=O)c3ccc(C(C)=O)cc3)C2)c(C)c1 (centres undefined) | 10µM* | nt | nt | ? | nt | nt
CCN(CC)CCCN=Cc1c(O)n(Cc2ccccc2)c(=O)c2ccccc12 | ? | ? | nt | 3% | ? | ?
CCOc1ccc(C(=O)N2CCC(c3ccncc3)CC2)cc1 | nt | -28%[46.1 µM] | -22% | -7% | -24% | nt
COc1ccc(CCNc2oc(COc3ccccc3F)nc2C#N)cc1OC | ? | ? | i | 0% | -26% | ?
CCN(CC)S(=O)(=O)c1cccc(NC(=O)COc2ccc(F)cc2Br)c1 | 11µM* | -22% | -10% | ? | -10% | ?
CC1(C(=O)Nc2ccc(Cl)c(Cl)c2)CCN1Cc1ccccc1OC(F)F (centres undefined) | nt | nt | i | 32µM* | -24% | nt
O=C(COC(=O)c1cc(S(=O)(=O)N2CCCCC2)ccc1N1CCOCC1)c1ccc(F)cc1 | ? | ? | i | -11% | 0% | 1%[46.1 µM]
COc1ccc(NC(=O)C2Cc3c(-c4ccccc4Oc4ccccc4)ccnc3O2)cc1OC (centres undefined) | nt | nt | -13% | 25µM* | -26% | nt
CC1NC(C(=O)O)Cc2c1[nH]c1ccccc21 (centres undefined) | nt | nt | -4% | -1% | 0% | nt
Oc1ccc(C2=CSC3=NCCN23)cc1O | 7% | nt | nt | -18% | nt | nt
CN(c1ccccc1)S(=O)(=O)c1cccc(C(=O)Nc2ccc3c(c2)CCC3)c1 | ? | 16µM* | -14% | -16% | -21% | 16%
CCNC(=O)CN(c1ccc(Cl)cc1)S(=O)(=O)c1ccccc1 | -12% | ? | nt | -22% | nt | 1.2µM*
CCOC(=O)C(=CNc1ccc2c(c1)c1ccccc1n2CC)C(=O)OCC | 10µM* | nt | nt | -15% | nt | nt
Cc1ccsc1C(=O)Nc1cc(Cl)ccc1-n1cncn1 | 7.1µM* | -3% | i | 34% | -12% | 6%
CCN(c1ccccc1)S(=O)(=O)c1ccc(N2CCN(c3ccc(O)cc3)CC2)nc1 | ? | 7.9µM* | -22% | ? | -28% | ?
C[C@@H]1CCCCO[C@H](CN(C)S(=O)(=O)c2ccc(F)cc2)[C@@H](C)CN([C@H](C)CO)C(=O)c2cc(NC(=O)Nc3ccc(C(F)(F)F)cc3)ccc2O1 | nt | nt | -9% | -22% | -18% | nt
O=C1[C@@H]2[C@H]3[C@H](O)[C@H](O)CC(=NOC[C@@H](O)COCc4ccco4)[C@@H]3CC[C@H]2C(=O)N1Cc1ccccc1 | nt | nt | nt | nt | nt | -4%[14.2 µM]
CC(C)c1c(C(=O)NCc2ccncc2)cnn1-c1nccc(-c2cccs2)n1 | nt | nt | -8% | 3% | -6% | nt
SMILES | HCV inh | Lassa entry inh | VACV mCherry inh | FMDV inh | VACV Venus inh | MARV entry inh
COc1ccc(Oc2ncc3nc(-c4ccc(OC)cc4)c(=O)n(C4CC4)c3n2)cc1 | nt | nt | nt | -13% | nt | nt
COc1cc2nc(N(C)C)c(CNCCc3c[nH]c4ccccc34)cc2c(OC)c1OC | nt | nt | -10% | 0% | 2% | nt
Cc1ccc(-c2ccc(=O)n(CC(=O)Nc3ccc(C)cc3Cl)n2)cc1 | nt | 4%[46.1 µM] | -11% | -20% | -3% | 26%[46.1 µM]
Cc1cccc(C(=O)OCC(=O)c2c(N)n(CC(C)C)c(=O)n(C)c2=O)c1[N+](=O)[O-] | 14µM* | ? | -23% | ? | -11% | ?
COc1ccc(N2C(=O)CCSC23C(=O)N(Cc2ccc(F)cc2)c2ccccc23)cc1 (centres undefined) | nt | ? | 11µM* | -14% | ? | nt
NC(=O)c1ccc(N2CCN(S(=O)(=O)c3cccs3)CC2)c([N+](=O)[O-])c1 | 2.2µM* | nt | nt | 20µM* | nt | nt
CCOC(=O)c1c(NC(=O)C2=C(C)NC(=S)NC2c2ccc(F)cc2)sc(C)c1C (centres undefined) | 8.9µM* | ? | nt | -16% | nt | -40%
CCn1cc(C(=O)NC(C)CCc2ccccc2)c(=O)c2cc(S(=O)(=O)N(C)C)ccc21 (centres undefined) | -6% | 6.3µM* | i | -14% | -20% | ?
COc1cc(SC)ccc1C(=O)Nc1ccccn1 | ? | ? | -13% | -56% | -22% | ?
O=C(CSc1n[nH]c(-c2ccc(F)cc2)n1)N1CCN(c2ccc(F)cc2)CC1 | nt | 3%[46.1 µM] | i | -1% | -10% | nt
CN(C)c1ccc2nc3ccc(=O)cc-3sc2c1 | nt | nt | 73% | 75% | ? | nt
CCN(CC)S(=O)(=O)c1ccc2oc(SCC3CN=C(c4ccc(OC)cc4)S3)nc2c1 (centres undefined) | 11µM* | ? | nt | ? | nt | -30%
C[C@@H]1C[C@H](Nc2ccccc2)c2ccccc2N1C(=O)c1cccnc1 | ? | ? | nt | ? | ? | 10µM*
COc1cc(OC)cc(-c2oc3cccnc3c2C#CCCO)c1 | 7.1µM* | nt | ? | -12% | ? | nt
c1ccc(-c2nc(NCc3cccnc3)c3ccccc3n2)cc1 | 10µM* | -1% | -23% | 0% | ? | ?
Cc1ccc2oc(-c3ccc(C)c(NC(=O)/C=C/c4ccco4)c3)nc2c1 | nt | 4%[46.1 µM] | -3% | 20% | -9% | ?
Cc1ccc(C(C2=C(O)CC(C)(C)CC2=O)C2C(=O)CC(C)(C)CC2=O)s1 (centres undefined) | 10% | ? | nt | ? | nt | 2%
Cc1nc2ccccc2c(N)c1C(=O)/C=C/c1ccccc1 | 11µM* | 10µM* | 16µM* | 18µM* | ? | ?
O=C(/C=C/c1ccccc1)NC(=S)Nc1cccnc1 | 20% | -3% | -19% | nt | -24% | 12µM*
Cc1ccccc1NS(=O)(=O)c1cc(C(=O)N2CCCC2)ccc1C | 6% | 16% | nt | 9% | -19% | -2%
Cn1c(C(=O)OCC(=O)NCc2ccc(F)cc2)cc2occc21 | -24% | 11% | -16% | -2% | -13% | 9%
Cc1cnc(SCc2ccccn2)nc1C1CCCN(C(=O)c2ccc3[nH]c(C)c(C)c3c2)C1 (centres undefined) | nt | nt | ? | -16% | -28% | nt
